Drawing on PubChem BioAssay AID1794808 (University of Kansas High Throughput Screening Laboratory, 2022), this text covers inhibition for 5 compounds.

Hit rate of the full screen: of about 210,000 compounds, about 520 (0.25%) were called active. Shown is part of a subset that was picked to be rich in actives. Unmarked numbers belong to inactive results. Cut-off read from the data, not from the text of the source: active = inhibition above about 50%; inactive = the rest.

A word on the inhibition: it is the relative decrease from the control value, in per cent.

For this assay, the system named is Plasmodium falciparum apicoplast DNA polymerase (apPOL). Briefly: Pf-apPOL inhibitors, biochemical, fluorescence (AID 1794808). To be noted: Recombinant Pf-apPOL, molecular beacon fluorescence, 1.5 h; at 10 µM; hits give high values.
Turning to `Cc1nnc(SCc2nc3ccccc3c(=O)n2-c2ccccc2Cl)s1`, the inhibition was 0.3%.

Take `CCCCC1(c2ccccc2)C(=O)NC(=O)NC1=O`: the inhibition was 81.2% (active).

Regarding `CCC1(c2ccccc2)C(=O)NC(=O)N(C(=O)c2ccccc2I)C1=O` (stereo not given), the inhibition is -1.8%.

On to `CCC1(c2ccccc2)C(=O)NC(=O)N(C)C1=O` (stereo not given), for which the inhibition is -0.8%.

With `CCn1cc(C(=O)NCc2cccc(C)c2)c2cccnc21`, the inhibition was -12.8%.
